Laboratory results: PubChem BioAssay AID504332 (National Center for Advancing Translational Sciences (NCATS), 2011)
Where “and” joins values, the source holds several entries; their conditions need not be identical. Equal entries are not always repeated. About 31,000 (8.9%) of roughly 350,000 compounds were called active. About 15% were inconclusive and are not listed. Calls come from the whole dose curve; as a rule, active = well fitted inhibition curve with a large enough effect; inconclusive = small, poorly fitted or top-dose-only effect; inactive = no such curve, though single readings can be large or run the other way. For the sample, actives were picked, then their nearest neighbours and some compounds at random. Where a structure was tested more than once in an assay, its records may differ in their call.

What follows are molecules tested against Histone-lysine N-methyltransferase EHMT2 (Homo sapiens) (UniProt Q96KQ7) (assay: qHTS Assay for Inhibitors of Histone Lysine Methyltransferase G9a). Conditions: G9a H3K9 monomethylation, AlphaScreen, 2 h; series mostly up to 59 µM; activity, negative = inhibition: at the top concentration.
Outline: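 AlphaScreen detection with an anti-monomethyl H3K9 antibody quantified product after a 2 h room-temperature reaction containing 500 nM biotinylated H3K9 peptide, 20 µM SAM and 20 nM enzyme, which had been preincubated 15 min with compound.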
% is set by controls: 0 for no effect and ±100 for the full control effect; potency is the fitted concentration of half-maximal effect.
Note: nearly all actives have a fitted effect of over 75% in size.

Chain of Histone-lysine N-methyltransferase EHMT2 (Homo sapiens) (Q96KQ7 913-1193 limits assumed): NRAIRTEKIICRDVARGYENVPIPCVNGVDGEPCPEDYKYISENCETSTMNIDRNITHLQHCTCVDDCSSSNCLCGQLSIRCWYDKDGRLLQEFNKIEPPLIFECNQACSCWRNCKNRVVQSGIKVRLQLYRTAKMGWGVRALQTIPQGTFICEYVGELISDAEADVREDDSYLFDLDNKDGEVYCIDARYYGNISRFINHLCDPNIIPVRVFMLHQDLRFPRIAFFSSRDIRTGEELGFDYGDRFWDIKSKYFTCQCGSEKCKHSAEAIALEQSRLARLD

Compound	Potency	activity, negative = inhibition
COc1ccc(CCNC(=O)CCNS(=O)(=O)c2cc(Br)cnc2N)cc1OC		4.51% (inactive)
CCOCC(=O)NCc1ccc2c(c1)cc(C)n2C	35.5 µM (active)	
O=C(Nc1ccc2oc(-c3ccc(O)c(Br)c3)nc2c1)c1cc2ccccc2o1		3.9% (inactive)
COc1ccccc1NC(=O)CSc1nnc(C)n1CC1CCCO1 (stereo not given)		-7.36% (inactive)
O=C(CSc1nnnn1C1CCCC1)N1CCCCC1		-8.4% [at 102 µM] (inactive)
O=C(/C=C/c1c(Cl)cccc1Cl)NCc1ccccc1		21.8% [at 102 µM] (inactive)
CC(OC(=O)/C=C/c1ccccc1)C(=O)Nc1ccc(C(N)=O)cc1 (stereo not given)		0.935% [at 12.7 µM] (inactive)
CC1(C)Cc2c(C#N)c(SCc3nc4ccccc4[nH]3)nc(N3CCOCC3)c2CO1	39.8 µM (active)	
NS(=O)(=O)c1ccc(CCNC(=O)COC(=O)COc2cccc(C(F)(F)F)c2)cc1		-4.95% [at 12.7 µM] (inactive)
Cc1ccc(S(=O)(=O)NCCC(=O)NNC(=O)C2COc3ccccc3O2)cc1 (stereo not given)		3.72% (inactive)
CCOc1ccc(NC(=O)c2ccc(NC(=O)COC(=O)c3ccc(NC(=O)CC#N)cc3)cc2)cc1		12.7% [at 2.33 µM] (inactive)
C=CCNC(=S)N1CCc2[nH]c3ccccc3c2C1		0.317% [at 102 µM] (inactive)
COc1cccc(-n2nc(C(=O)N3CCN(Cc4ccccc4)CC3)c3ccccc3c2=O)c1		-35.7% [at 102 µM] (inactive)
O=C(CSc1nc2[nH]c(=O)[nH]c(=O)c2s1)Nc1cccc(F)c1		24.5% [at 12.7 µM] (inactive)
Cc1cc(C)nc(Nc2ncn[nH]2)n1		11.3% [at 102 µM] (inactive)
COc1ccc(S(=O)(=O)N2CCOCC2)cc1NC(=O)COc1ccccc1	12.6 µM (active)	
COc1cccc(NC(=O)CN(C)C(=O)c2ccccc2CCc2ccccc2)c1		3.17% [at 12.7 µM] (inactive)
CCc1nc2cccnc2n1-c1ccc(C(=O)O)cc1	35.5 µM (active)	
Cc1cc(C)n(-c2ccc(C(=O)O)cc2[N+](=O)[O-])n1		-35.8% [at 102 µM] (inactive)
Cc1ccc(Cn2c(=N)c(S(=O)(=O)c3ccc(C)cc3)cc3c(=O)n4ccccc4nc32)cc1		12.9% [at 102 µM] (inactive)
CCOc1cccc2sc(N3CCN(C(=O)C4CC4)CC3)nc12		-15.9% (inactive)
O=C(NCC(=O)N(CC1CCCO1)C(C(=O)NC1CCCCC1)c1ccccc1)c1ccco1 (stereo not given)		10.7% [at 102 µM] (inactive)
CCN1C(=O)[C@H]2[C@@H](c3ccc(-c4ccc(F)cc4)cc3)N[C@@](Cc3ccccc3)(C(=O)OC)[C@H]2C1=O		15.2% [at 2.33 µM] (inactive)
COc1ccc(OCC(=O)N2CCOCC2)cc1		6.34% [at 12.7 µM] (inactive)

Compound	Potency	activity, negative = inhibition
Brc1ccc(C2CC(c3ccccc3)=Nc3ccccc3N2)cc1 (stereo not given)	39.8 µM (active)	
COc1ccc2oc(=O)c(-c3cn4c(n3)sc3cc(OC)ccc34)cc2c1		-0.0294% (inactive)
COCCCNCCOCCOc1ccc(Cl)cc1Br	10 µM (active)	
COc1ccc(C(CC(=O)N2CCN(c3ccccc3)CC2)c2c(O)cc(OC)cc2OC)cc1 (stereo not given)		-0.615% [at 12.7 µM] (inactive)
COc1cccc(C(=O)c2sc3nc(-c4ccccc4)cc(C(F)(F)F)c3c2N)c1		71% (inactive)
COc1ccccc1C(=O)NC(CCSC)C(=O)N1CCN(C/C=C/c2ccccc2)CC1 (stereo not given)	56.2 µM (active)	
Cc1cc(C(=O)OCC(=O)N2c3ccccc3NC(=O)C2(C)C)c(C)n1-c1ccccc1		-19.9% (inactive)
Cc1cccc[n+]1CC(=O)c1ccccc1		14.2% [at 102 µM] (inactive)
CCN(CC)P(=O)(/C(Cl)=C\Nc1c(C)n(C)n(-c2ccccc2)c1=O)N(CC)CC	31.6 µM (active)	
COc1ccc(/C=N/OCc2ccccc2C#N)c(OC)c1		30% [at 102 µM] (inactive)
Cc1nc2ccccc2c(-c2ccccc2)c1C(=O)c1ccccc1		1.18% (inactive)
CN1CCN(/N=C2/C(=O)Nc3ccc([N+](=O)[O-])cc32)CC1	50.1 µM (active)	
Nc1c(N(Cc2ccco2)C(=O)c2cccc(F)c2)c(=O)[nH]c(=O)n1Cc1ccccc1		-3.15% [at 12.7 µM] (inactive)
CC1(C)CC(=O)C(C=NCCN2CCN(C(=S)Nc3cccc(Cl)c3)CC2)=C(O)C1		-2.18% [at 0.501 µM] (inactive)
CCc1ccccc1NS(=O)(=O)c1ccc2nc(-c3ccccc3)[nH]c2c1		1.79% (inactive)
Cc1ccccc1-c1nc2cc(NC(=O)c3cccc(OCCC(C)C)c3)ccc2o1		0.952% (inactive)
COc1ccc(C2=NS(=O)(=O)N(C)C(C(=O)N(C)Cc3ccccc3)=C2)cc1		5.73% [at 12.7 µM] (inactive)
CN(C)c1ccc(C(CNC(=O)c2ccc(F)cc2)c2c[nH]c3ccccc23)cc1 (stereo not given)	10 µM (active)	
CCCCC(CC)CNC(=O)C(=O)C1C(=O)Nc2ccccc21 (stereo not given)	44.7 µM (active)	
O=C(CC(c1cccs1)N1Cc2ccccc2C1=O)Nc1ccc(F)c(F)c1 (stereo not given)		-1.11% (inactive)
Cc1cccc(C(=O)OC(C)C(=O)NC2CCCc3ccccc32)c1O (stereo not given)		18.2% [at 12.7 µM] (inactive)
Cc1cccc(NC(=O)CSc2nc3c(oc4ccccc43)c(=O)n2-c2ccc(F)cc2)c1		4.81% (inactive)
O=C(OCc1cc(=O)n2ccsc2n1)C1(c2ccc(Cl)cc2)CC1		2.61% [at 12.7 µM] (inactive)
COc1ccc(-n2c(SCC(=O)NCc3cccs3)nnc2-c2ccoc2C)cc1		-7.6% [at 12.7 µM] (inactive)

Compound	Potency	activity, negative = inhibition
CCOC(=O)c1c(S(=O)(=O)N2CCC(C(=O)NCc3ccccc3OC)CC2)c(C)n(C)c1C		-3.21% (inactive)
O=C(COc1ccccc1)NCc1ccc2c(c1)CCN2C(=O)c1ccc(F)cc1		-0.362% (inactive)
CC1(C)O[C@@H]2[C@H](O1)[C@@H](CO)O[C@H]2n1c(N2CCCCC2)nc2c(N)ncnc21		9.14% [at 0.501 µM] (inactive)
O=C(O)Cc1sc(-c2ccccc2)nc1-c1cccs1		-42.8% [at 102 µM] (inactive)
CCOc1ccc(NS(=O)(=O)c2ccc(OCC(=O)NCCCOC)cc2)cc1		1.35% [at 12.7 µM] (inactive)
CCOc1ccc(Nc2nc3c(S(=O)(=O)c4cccc(Cl)c4)nnn3c3ccsc23)cc1		7.88% (inactive)
C=CCn1c(SCC(=O)NC(=O)Cc2ccccc2)nc2ccccc2c1=O		24.2% [at 12.7 µM] (inactive)
Cc1cccc(N2CCN(C(=O)c3ccc(Nc4nc5ccccc5n5nnnc45)cc3)CC2)c1C		8.07% (inactive)
COc1ccc(CCN(C)C(=O)C2CCCN(Cc3ccc(OC)c(OC)c3)C2)cc1OC (stereo not given)	5.01 µM (active)	-16.1% [at 0.501 µM] (inactive)
CCCc1[nH]nc2c1C(c1ccc(OC(=O)c3ccco3)cc1)C(C#N)=C(N)O2 (stereo not given)		-8% (inactive)
Cc1ccc(NC(=O)c2cc3cc(C)ccc3n2C)cc1		-9.16% (inactive)
CCOc1ccccc1C(=O)NC1(C(F)(F)F)NC(=O)N(CCc2ccc(OC)c(OC)c2)C1=O (stereo not given)		-8.28% (inactive)
O=C(Nc1ccc(O)c(-c2nc3ccccc3o2)c1)c1ccc(-c2cccc(Cl)c2)o1		57.4% (inactive)
CC(C)=C1C2CCC1C1C(=O)N(NC(=O)c3ccco3)C(=O)C21 (stereo not given)		6.86% [at 102 µM] (inactive)
COc1ccccc1CNC(=O)CS(=O)(=O)c1cccc2nsnc12		3.96% (inactive)
O=C(Nc1cccc(O)c1)c1ccc(C(=O)c2ccccc2)o1		2.32% [at 102 µM] (inactive)
O=C(c1ccc2c(c1)N(Cc1ccc(F)cc1)C(=O)c1ccccc1S2(=O)=O)N1CCN(c2ccccn2)CC1	inactive and 22.4 µM (active)	
CC1=C(C(=O)Nc2ccccc2)C(c2cccs2)C(C#N)=C(SCC#N)N1 (stereo not given)	12.6 µM (active)	
O=S(=O)(NCCCN1CCOCC1)c1ccc(F)c(Cl)c1		27% [at 12.7 µM] (inactive)
O=C(CCC1N=C2c3ccccc3N=C(SCc3ccccc3F)N2C1=O)NCCc1ccccc1 (stereo not given)		-4.93% (inactive)
COc1ccccc1CNC(=O)Cn1nc(C)c2nn(-c3ccc(Cl)cc3)c(C)c2c1=O		10.4% (inactive)
C/C(=N\NC(=S)NCc1ccccc1)C1CCCCC1	35.5 µM (active)	
COc1ccc2oc(=O)c(C(=O)N3CCN(c4ccccc4F)CC3)cc2c1		21.4% [at 12.7 µM] (inactive)
O=C(CCc1ccccc1)Nc1nn[nH]n1		-24.3% (inactive)

Compound	Potency	activity, negative = inhibition
Cc1cccc(NC(=O)C2CCCN2S(=O)(=O)c2cccc3nsnc23)c1C (stereo not given)		-3.86% (inactive)
Cc1ccc(-n2nc(-c3ccco3)cc2C(=O)NCc2cccnc2)cc1	2.51 µM (active)	
COc1cc(NC(=O)CN2CCN(S(=O)(=O)c3ccc(Br)cc3)CC2)cc(OC)c1		-2.68% (inactive)
CN(C)CCn1c2c(c(SCC(=O)Nc3ccccc3C(F)(F)F)nc1=O)CCCC2		7.38% [at 0.501 µM] (inactive)
Cc1ccc2nc(SCC(=O)N3CCN(c4ccccc4)CC3)nc(=O)n2c1		-0.43% [at 0.501 µM] (inactive)
O=C(O)/C=C/c1ccc(OCCCF)cc1		0.243% [at 102 µM] (inactive)
Cc1ccc(N2C(=O)C3C4C=CC(CC4)C3C2=O)cc1Br (stereo not given)		-6.84% [at 0.501 µM] (inactive)
COc1ccc(-c2nc(SCC(=O)N3CCCCC3C)n[nH]2)cc1 (stereo not given)		2.49% (inactive)
CCN1C(=O)[C@H]2[C@@H](c3ccc(C)cc3)N3C(=O)N(c4cccc(Br)c4)C(=O)[C@@]3(CC)[C@H]2C1=O		-0.448% [at 2.33 µM] (inactive)
O=C(O)/C=C/C(=O)NNc1ccc([N+](=O)[O-])cc1	7.94 µM (active)	
COc1ccc(Cn2c(=O)c3oc4ccccc4c3n(CC(=O)Nc3ccc(F)cc3F)c2=O)cc1		2.4% (inactive)
COc1ccccc1C(=O)COC(=O)CSCC(=O)Nc1cc(C)on1		-33.7% [at 102 µM] (inactive)
COc1ccc(Cl)cc1NC(=O)CSc1nc(-c2cccs2)cc(C(F)(F)F)n1	inactive	
Cc1cc(C)cc(NS(=O)(=O)Cc2ccccc2)c1		6.04% [at 102 µM] (inactive)
Cc1nc2ccn(Cc3cccnc3)c(=O)c2cc1C(=O)N1CCN(c2ccccc2F)CC1		7.35% (inactive)
O=C(Cn1ncn2nc(-c3cccs3)cc2c1=O)NCc1cccc(Br)c1		-32.8% (inactive)
Nc1nc(-c2ccccc2)cc(-c2ccccc2)n1		3.85% [at 102 µM] (inactive)
Cc1ccccc1Nc1scc(-c2ccc(Br)cc2)[n+]1-c1ccccc1C	20 µM (active)	
CCOc1ccc(NC(=O)CN(C)C(=O)Cn2c(=O)cnc3ccccc32)cc1OCC		19.7% (inactive)
COc1cccc(CNC(=O)c2ccc3c(Cl)c4c(nc3c2)CCCC4)c1		-40.5% (inactive)
COc1cc(CN2CC(C)CC(C)C2)cc([N+](=O)[O-])c1O (stereo not given)		-17.7% (inactive)
CCCSc1ncc(Cl)c(C(=O)Nc2c(C(=O)Nc3ccccc3)oc3ccccc23)n1		-2.95% (inactive)
